# A selection: hits, their analogues and other compounds. The true share with any hit is near 9.4%.
# SARS PLpro yeast – inhibitors of SARS-CoV papain-like protease in yeast; 330,000 compounds, 0.19% hits; Potency, µM (series often up to 32.9 µM), inactives show at the highest dose activity, positive = growth rescue, hits mostly activators; S. cerevisiae expressing SARS-CoV PLpro, growth rescue; calls by dose curve; further: 0% is about no effect; nearly all actives have a fitted effect of over 55% in size
# AMA1 RON2 block – AMA1-RON2 (P. falciparum) interaction inhibition. AlphaScreen AMA1-biotinylated RON2 peptide binding. Potency, µM (doses to about 58.2 µM), for inactives: top-dose activity change, negative = inhibition, hits mostly inhibitors. 360,000 compounds, 0.2% hits. AID 720542;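 further: 0% = vehicle wells and -100% = peptide control; nearly all actives have a fitted effect of over 45% in size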
#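 AMA1 (3D7) with his tag at 25 nM final met compounds first, then biotinylated RON2 peptide at 25 nM; detection used donor plus acceptor beads, 10 µg/mL apiece, read by AlphaScreen after 30 min at room temperature.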
# Pf growth 48h – inhibits P. falciparum growth in the first generation, 48 h | 310,000 compounds, 5.9% hits | P. falciparum luciferase growth in erythrocytes, 48 h | AID 504832 | Potency, µM (titrated, usually from 28.7 µM), without a hit: top-dose activity change, negative = inhibition, hits mostly inhibitors; further: on the % scale 0 is the no-effect control and ±100 the full control effect
#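 Growth was read as firefly luciferase luminescence after a 48 h, 37 C, 5% CO2 exposure of compounds to reporter-bearing P. falciparum cultures (0.1% parasitemia, 2% hematocrit final) in Albumax-supplemented RPMI 1640.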
# Pf growth 96h – inhibits malaria parasite growth, 96 h; P. falciparum luciferase reporter growth, 96 h; Potency, µM (highest dose often 28.7 µM), inactives show top-dose activity change, negative = inhibition, most hits filed as inhibitors; 320,000 compounds, 6.9% hits; further: on the % scale 0 is the no-effect control and ±100 the full control effect
#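 Plates of compound plus infected erythrocytes (2% hematocrit, 0.05% parasitemia final) incubate 96 hours, 37 C, 5% CO2. Detection reagent added; reduced luminescence from the parasites' luciferase reporter flags inhibition.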
# Active calls of the source: *; ? = inconclusive; . = no result given; [ ] = another dose, or the depositor's remark. Unless noted, the call rests on the fitted dose curve; in most records, active means well fitted curve in the direction sought with a large enough effect; inconclusive means small, poorly fitted or top-dose-only effect, or another doubt; inactive means no such curve, though single readings can be large; an effect the other way counts as inactive or inconclusive. Potency means the concentration at half of the fitted maximal effect.
SMILES,SARS PLpro yeast,AMA1 RON2 block,Pf growth 48h,Pf growth 96h
Cc1cc(=O)oc2c3c(cc(OCC(=O)NC4CC4)c12)OC(C)(C)CC3,-10%,11%,?,15µM*
CC(C)N(C(=O)COC(=O)c1ccc(Cl)c(S(N)(=O)=O)c1)C(C)C,0%,-2%,-6%,38%
O=C(C1COc2ccccc2O1)N1CCN(c2ccccc2O)CC1 (stereo not drawn),-10%[6.58 µM],-9%,?,?
CC1CC(OC(=O)c2ccccc2)(c2ccccc2)C(C)CN1C (stereo not drawn),0%,0%,6.6µM*,?
CCC(Sc1nc(C)cc(C)n1)C(=O)Nc1cc(C)on1 (stereo not drawn),1%,9%,-5%,?
Cc1nn(-c2ccc(Br)cc2)c(=O)c2ccccc12,-1%,2%,105%,200%
Cc1cc2ccccn2c1C(=O)c1nc(NCc2ccccc2)ncc1Cl,-7%,0%,?,?
OCC1CCCN(Cc2cn(Cc3ccccc3)nc2-c2cc3ccccc3o2)C1 (stereo not drawn),-2%,8%,15µM*,-21%
CC(=O)Nc1cc(-c2ccc(C(=O)N3CCOCC3)cc2)cn2c(-c3ccc(F)cc3)cnc12,.,36%,.,.
COc1cc2c(cc1OC)C1O[C@](c3ccsc3)(C2)Oc2cc(-c3ccccc3)oc(=O)c21,7%[6.58 µM],.,?,1.5µM*
CC(CO)Nc1nc(SCc2ccccc2)nc2sc3c(c12)CCC3 (stereo not drawn),-33%,10%,?,7.4µM*
Clc1cccc(OCCN2CCN(CCOc3cccc(Cl)c3)CC2)c1,-30%,18µM*,3%,?
CCCCCCC[n+]1ccc(-c2cc[n+](CCCCCCC)cc2)cc1,-29%,1%,0.41µM*,0.33µM*
COc1ccc(N2CCN(C(=O)C3CC(=O)N(c4ccc(C)cc4)C3)CC2)cc1 (stereo not drawn),-7%,-5%,7%,-22%
COc1ccc(-c2c([C@H]3[C@@H]4C=CCC[C@@]4(C)C(=O)N3Cc3ccccc3)ccc3ccccc23)cc1OC,-11%,-26%,5.2µM*,5.2µM*
O=P(c1ccccc1)(c1nc2ccccc2s1)N1CCOCC1 (stereo not drawn),1%,19%,-11%,.
N#Cc1ccc(NC(=O)Nc2cccc(C#N)c2)cc1,-3%,6%,12µM*,6.6µM*
Cc1cccc(N2CCN(C(=O)CCNS(=O)(=O)c3ccc4c(c3)CCC(=O)N4)CC2)c1C,3%,-5%,?,?
COc1ccc(C2C(C(=O)N3CCN(c4ccccc4F)CC3)c3ccccc3C(=O)N2C)cc1 (stereo not drawn),-6%,16%,?,49%
CN(C)CCCN(C(=O)COc1ccc(Cl)cc1)c1nc2cc3c(cc2s1)OCCO3,-1%,-16%,-1%,12%
COc1ccc(NC(=O)c2cc(-c3cc(C)cc(C)c3O)n[nH]2)cc1Cl,-12%,54%,9.3µM*,?
COc1ccc(CN2CCN(S(=O)(=O)c3ccc(NC(C)=O)cc3)CC2)c(OC)c1OC,1%,-7%,?,13µM*
O=C1C=CC(=O)N1c1ccc(OC(F)F)cc1,-135%,0%,5%,9.3µM*
COc1cc(O)c(C(CCN2CCCCC2)c2cc(OC)c(OC)c(OC)c2)c(OC)c1 (stereo not drawn),2%,3%,0.74µM*,1.9µM*
CC(NC(=O)c1ccc(N(C)C)c([N+](=O)[O-])c1)c1ccc(-n2ccnc2)cc1 (stereo not drawn),1%,-17%,-11%,?
SMILES,SARS PLpro yeast,AMA1 RON2 block,Pf growth 48h,Pf growth 96h
Cc1oc2cc3oc(=O)c(CCC(=O)NCCN4CCOCC4)c(C)c3cc2c1C,-10%,-1%,-39%,10µM*
Cc1c(Nc2c3c(c(C#N)c4nc5ccccc5n24)CCC3)c(=O)n(-c2ccccc2)n1C,5%,.,-2%,13%
CCN1c2ccc(S(=O)(=O)N3CCOCC3)cc2N(Cc2ccc(OC)cc2)C1C (stereo not drawn),-1%,1%,?,?
CN(c1ccc(C(=O)NC2CC2)cc1)S(=O)(=O)c1ccccc1,2%,4%,4.7µM*,.
Cc1c(CCO)c(=O)n2c([nH]c3ccccc32)c1C#N,3%,-3%,.,-3%
O=C(CC1C[C@H](C(=O)N2CCOCC2)[C@@]2(CCC3CCCC3)c3[nH]c4ccccc4c3CCN2C1=O)NCCc1ccccn1 (stereo partly drawn),0%,58%,.,.
COC(=O)CCc1sc(NC2CCCCC2)nc1-c1ccc(OC)cc1,-12%,?,1%,?
COc1ccc(S(=O)(=O)N2CCC(C(=O)N3CCN(c4ccccc4OC)CC3)CC2)cc1,-1%,0%,13µM*,-5%
COC(=O)c1cc(OC)c(OC)cc1NC(=O)c1csc(C)c1,?,0%,10µM*,?
CCN1C(=O)[C@H]2[C@@H](c3ccc(-c4ccc5c(c4)OCO5)cc3)N[C@@](Cc3ccccc3)(C(=O)OC)[C@H]2C1=O,-22%,-3%,.,.
S=C(NCC(c1ccco1)N1CCCC1)Nc1ccccc1 (stereo not drawn),-4%,17%,?,?
Cc1ccc(NC(=O)C[n+]2ccccc2)cc1C,17%,-3%,14%,9.3µM*
COC(=O)CSc1nnc(-c2ccc(S(=O)(=O)N3CCCC3)cc2)o1,-4%,-5%,-3%,?
Cc1cccc(C)c1OCC(=O)Nc1ccccc1N1CCCCC1,-12%,-6%,12µM*,?
CC1CCN(S(=O)(=O)c2ccc3c(c2)oc(=O)n3C)CC1,2%,-5%,-8%,0.47µM*
COc1ccc(C)cc1N(C(=O)c1ccccc1)c1nc2ccccc2s1,-27%,-15%,12µM*,13µM*
O=C(c1nc2ccccn2c1CN1CCCC(c2nc3ccccc3o2)C1)N1CCCC1 (stereo not drawn),15%,-1%,-27%,10%
Cc1c(CNCCc2ccc(Cl)cc2)c(C(=O)O)c(C)n1-c1ccccc1,0%,0%,12%,12µM*
COc1ccc(OC)c(Nc2nc(-c3sc(NC(=O)c4ccccc4)nc3C)cs2)c1,2%,.,?,-22%
CCOc1cccc(OCCn2cnc3ccccc3c2=O)c1,-6%,-10%,68%,10µM*
Cc1ccsc1C(=O)N(c1nc2ccccc2s1)c1c(C)cccc1C,2%,-5%,12µM*,8.3µM*
CN(C(=O)c1ccc(NC(=O)Cc2ccc(NC(=O)C3CCN(C(=O)CCc4ccccc4)CC3)cc2)cc1)C1CCCC1,.,-8%,.,.
Cc1cc(N2CCOCC2)nc2cc(O)ccc12,-2%,10%,108%,5%
CC(=O)c1cccc(N=Nc2c(C)[nH]c3ccccc23)c1,-20%,0%,18%,?
